Consider eight compounds from PubChem BioAssay (NCI).

About 83,000 compounds went through this panel and 20% of them were active in at least one assay; those are over-represented in the sample as a whole.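 A percent growth of 40 corresponds to 60% growth inhibition; 0 means no net growth; -100 means all cells died. Active threshold: below 10.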 Values without a mark were called inactive. Activity calls are given as the source filed them.

Among the test systems are SR leukemia; RPMI-8226 leukemia; OVCAR-8 ovarian; OVCAR-5 ovarian; OVCAR-4 ovarian; SK-OV-3 ovarian; IGROV1 ovarian; OVCAR-3 ovarian; HS 578T breast; NCI/ADR-RES ovarian; T-47D breast; BT-549 breast; MDA-MB-435 melanoma; SW-620 colon; MCF7 breast; HCT-116 colon; HCC-2998 colon; KM12 colon.
Common to all, as to experiment: NCI-60 one-dose screen, 48 h (100 = growth as untreated, 0 = no growth, -100 = all killed)
Holding throughout (conditions): 10 µM unless noted

Consider `O=[N+]([O-])c1cccc(-c2nc3sccn3c2-c2ccnc(NCCCNS(=O)(=O)c3ccc(Cl)cc3)n2)c1`, for which the growth was 60.7% with SR leukemia; 16.2% in the experiment with RPMI-8226 leukemia; 20% in the experiment on OVCAR-8 ovarian; 112% in the experiment on OVCAR-5 ovarian; 17.5% with OVCAR-4 ovarian; 96.5% in the experiment on SK-OV-3 ovarian. For the same compound, the growth is 43.3% in the experiment with IGROV1 ovarian; 44.5% with OVCAR-3 ovarian; 81.2% in the experiment with HS 578T breast; 12.6% in the experiment with NCI/ADR-RES ovarian; 6.46% (active) in the experiment with T-47D breast; 30.2% in the experiment with BT-549 breast. For the same compound, the growth with MDA-MB-435 melanoma is 33.4%; in the experiment on SW-620 colon, 90.1%; in the experiment with MCF7 breast, 33.2%; in the experiment on HCT-116 colon it was 53.3%; with HCC-2998 colon it was 116%; in the experiment on KM12 colon, 39.2%.
With `COc1cc(NC(N)=NCCC(C)(C)Oc2ccc(C(F)(F)F)cc2)ncc1C#N`, the growth with SR leukemia is -54.9% (active); in the experiment with RPMI-8226 leukemia, -49.6% (active); in the experiment on OVCAR-8 ovarian, -76.6% (active); in the experiment with OVCAR-5 ovarian, 28.9%; with OVCAR-4 ovarian, 12%; in the experiment on SK-OV-3 ovarian, 48.8%. For the same compound, the growth was -38.9% (active) in the experiment with IGROV1 ovarian; -75% (active) in the experiment with OVCAR-3 ovarian; 38.1% in the experiment with HS 578T breast; 0.0363% (active) in the experiment on NCI/ADR-RES ovarian; -44.6% (active) in the experiment with T-47D breast; 40.4% with BT-549 breast. Also, the growth is -91.2% (active) in the experiment with MDA-MB-435 melanoma; -79% (active) with SW-620 colon; -71.1% (active) with MCF7 breast; -88.4% (active) in the experiment with HCT-116 colon; -86.6% (active) in the experiment on HCC-2998 colon; -51.7% (active) in the experiment with KM12 colon.
As for `Cc1csc(NC(c2ccc(Br)cc2)c2c(C)nc3ccccn23)n1` (centres undefined), the growth in the experiment with SR leukemia is 96.6%; in the experiment on RPMI-8226 leukemia it was 74.7%; with OVCAR-8 ovarian, 88.6%; in the experiment with OVCAR-5 ovarian, 88.2%; with OVCAR-4 ovarian it was 81.5%; in the experiment with SK-OV-3 ovarian it was 85.3%. The growth in the experiment on IGROV1 ovarian is 86.5%; in the experiment on OVCAR-3 ovarian it was 96.7%; in the experiment on HS 578T breast, 84.6%; in the experiment on NCI/ADR-RES ovarian, 95.4%; in the experiment with T-47D breast, 75.6%; in the experiment on BT-549 breast, 90.7%. The growth in the experiment on MDA-MB-435 melanoma was 97.7%; in the experiment with SW-620 colon it was 88.1%; with MCF7 breast, 83.3%; in the experiment on HCT-116 colon, 59.8%; with HCC-2998 colon, 117%; in the experiment on KM12 colon, 97.7%.
Consider `COc1cc(/C=C/C(=O)c2ccc(Nc3ncnc4cc(OC)c(OC)cc34)cc2)cc(OC)c1`, for which the growth was 30.6% with SR leukemia; -2.38% (active) in the experiment on RPMI-8226 leukemia; 95.3% in the experiment with OVCAR-8 ovarian; 112% with OVCAR-5 ovarian; 107% with OVCAR-4 ovarian; 116% with SK-OV-3 ovarian. The growth was 99.5% with IGROV1 ovarian; 104% in the experiment on OVCAR-3 ovarian; 97.3% in the experiment on HS 578T breast; 97.3% in the experiment on NCI/ADR-RES ovarian; 100% with T-47D breast; 105% with BT-549 breast. Moreover, the growth with MDA-MB-435 melanoma is 51.8%; in the experiment with SW-620 colon, 109%; in the experiment on MCF7 breast it was 73%; in the experiment on HCT-116 colon, 30.8%; with HCC-2998 colon it was 106%; in the experiment on KM12 colon, 82.9%.
Consider `C=C[C@@H]1C[C@@H]2Cc3cc(F)ccc3N1O2`, for which the growth with SR leukemia was 32%; in the experiment with RPMI-8226 leukemia, 94.1%; in the experiment on OVCAR-8 ovarian, 114%; in the experiment with OVCAR-5 ovarian, 97%; with OVCAR-4 ovarian, 104%; in the experiment with SK-OV-3 ovarian, 113%. Also, the growth was 122% with IGROV1 ovarian; 113% with OVCAR-3 ovarian; 106% with HS 578T breast; 102% in the experiment with NCI/ADR-RES ovarian; 111% in the experiment with T-47D breast; 124% with BT-549 breast. Further, the growth in the experiment on MDA-MB-435 melanoma was 98.7%; in the experiment with SW-620 colon, 112%; in the experiment with MCF7 breast, 100%; with HCT-116 colon it was 112%; with HCC-2998 colon, 95.3%; in the experiment with KM12 colon, 108%.
Regarding `CCCCCc1cc[n+](CC(=O)c2ccc([N+](=O)[O-])cc2)cc1`, the growth in the experiment on SR leukemia is 73.2%; in the experiment with RPMI-8226 leukemia, 45.1%; in the experiment on OVCAR-8 ovarian, 77%; in the experiment on OVCAR-5 ovarian it was 109%; with OVCAR-4 ovarian it was 26.3%; in the experiment on SK-OV-3 ovarian, 93.9%. For the same compound, the growth in the experiment with IGROV1 ovarian is 110%; in the experiment with OVCAR-3 ovarian, 58.8%; with HS 578T breast, 106%; in the experiment with NCI/ADR-RES ovarian, 110%; in the experiment on T-47D breast, 56.7%; in the experiment on BT-549 breast, 77%. Besides, the growth is 68.2% in the experiment on MDA-MB-435 melanoma; 49% in the experiment with SW-620 colon; 43% in the experiment on MCF7 breast; 21.2% with HCT-116 colon; 58.1% in the experiment with HCC-2998 colon; 50% in the experiment on KM12 colon.
As for `CCCCCCCCCCCCNC(=O)[C@H]1CSC(c2cc(Br)cs2)N1` (some centres undefined), the growth in the experiment on SR leukemia was -31.3% (active); in the experiment with RPMI-8226 leukemia, 37.7%; in the experiment with OVCAR-8 ovarian, -64.8% (active); in the experiment on OVCAR-5 ovarian it was 9.52% (active); in the experiment on OVCAR-4 ovarian, -72.4% (active); in the experiment on SK-OV-3 ovarian, -42.5% (active). Also, the growth in the experiment on IGROV1 ovarian is -54.1% (active); in the experiment on OVCAR-3 ovarian, -50.8% (active); in the experiment with HS 578T breast, -41.2% (active); in the experiment on NCI/ADR-RES ovarian, -22.3% (active); in the experiment with T-47D breast, 39.4%; in the experiment with BT-549 breast it was -58.4% (active). Further, the growth in the experiment on MDA-MB-435 melanoma is -90.3% (active); in the experiment on SW-620 colon it was -34.2% (active); in the experiment with MCF7 breast, 49%; in the experiment with HCT-116 colon, -82% (active); with HCC-2998 colon, 54.3%; in the experiment with KM12 colon it was -55.3% (active).
On to `C=C[C@@H]1C[C@@H]2Cc3c(C)cc(C)cc3N1O2`, for which the growth with SR leukemia was 6.7% (active); with RPMI-8226 leukemia, 74.7%; with OVCAR-8 ovarian, 98%; in the experiment with OVCAR-5 ovarian, 86.5%; with OVCAR-4 ovarian it was 83.6%; in the experiment on SK-OV-3 ovarian, 105%. The growth was 106% in the experiment on IGROV1 ovarian; 103% in the experiment on OVCAR-3 ovarian; 92.1% in the experiment on HS 578T breast; 102% in the experiment on NCI/ADR-RES ovarian; 115% in the experiment on T-47D breast; 112% in the experiment on BT-549 breast. Further, the growth is 101% in the experiment with MDA-MB-435 melanoma; 102% in the experiment with SW-620 colon; 97.6% in the experiment on MCF7 breast; 104% in the experiment with HCT-116 colon; 103% with HCC-2998 colon; 104% with KM12 colon.
